# High-throughput results from PubChem.
# The list is not random: actives were taken first. Their share in the collection is about 31%.
# CYP2C19 inhib – blockers of cytochrome P450 2C19 activity – biochemical, luminescence, ADME assay, primary screen; P33261; CYP2C19 Supersomes, luciferin-H EGE luminescence, 30 min; inhibition, % at 5 µM; 96,000 tested, 21% active;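 active = CYP2C19 inhibition above a set limit at 5 µM in the primary screen, cut at about 50% in these data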;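 also: plate controls were negative control wells for no effect and 2.5 mM tranylcypromine positive control for full effect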
# Target sequence (P33261 whole entry, looked up): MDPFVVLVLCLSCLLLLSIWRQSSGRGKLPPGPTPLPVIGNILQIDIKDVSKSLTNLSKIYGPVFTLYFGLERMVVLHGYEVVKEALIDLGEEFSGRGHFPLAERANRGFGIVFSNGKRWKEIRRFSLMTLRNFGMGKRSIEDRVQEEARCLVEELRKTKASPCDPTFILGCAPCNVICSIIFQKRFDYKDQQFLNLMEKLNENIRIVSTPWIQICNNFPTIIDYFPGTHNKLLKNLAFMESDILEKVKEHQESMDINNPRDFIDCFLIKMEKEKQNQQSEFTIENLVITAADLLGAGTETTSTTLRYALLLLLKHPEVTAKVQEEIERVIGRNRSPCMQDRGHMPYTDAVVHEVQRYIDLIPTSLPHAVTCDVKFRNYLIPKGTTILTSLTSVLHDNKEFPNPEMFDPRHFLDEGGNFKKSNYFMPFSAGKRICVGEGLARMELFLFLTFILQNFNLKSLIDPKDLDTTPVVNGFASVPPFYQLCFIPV
# CYP2C9 inh – blockers of cytochrome P450 2C9 activity – biochemical, luminescence, ADME assay, primary screen. inhibition, % at 5 µM. CYP2C9 Supersomes, luciferin-H conversion. P11712. AID 777, 2007. 96,000 tested, 20% active;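 active = blocking of liver enzyme CYP2C9 beyond about 50% at 5 µM, limit read from the data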
# CYP2C19 activ – human CYP2C19 activators, primary screen, biochemical, luminescence; 96,000 tested, under 10 active; activation factor at 5 µM; AID 1025, 2008; Cytochrome P450 2C19 (Homo sapiens), P33261; recombinant CYP2C19, luciferin-H EGE luminescence; stronger effect = higher value; 0 = fully inhibited enzyme, 1 = untreated enzyme;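 active = activation factor of at least 2 at 5 µM in the primary screen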;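 also: 0 = wells with 2.5 mM tranylcypromine and 1 = vehicle-only wells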
# CYP2C9 activ – human CYP2C9 activators, primary screen, biochemical, luminescence | recombinant CYP2C9, luciferin-H conversion; stronger effect = higher value; factor 1 = untreated enzyme, 0 = blocked | activation factor at 5 µM | 96,000 tested, 1.4% active;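 active = activation factor of 2 or more for CYP2C9 at a 5 µM dose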;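 also: 0 = sulfaphenazole-blocked wells and 1 = vehicle-only wells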
# Active calls of the source: *.
SMILES,CYP2C19 inhib,CYP2C9 inh,CYP2C19 activ,CYP2C9 activ
Cc1cc(OCc2nc(-c3cccs3)no2)cc(C)c1Cl,50.0*,47.8,0.5,0.5
CCCC1CC(C)(C(=O)CSc2n[nH]c(-c3ccccc3)n2)OC1=O (stereo not given),49.7,42.2,0.5,0.6
Cc1ccc(S(=O)(=O)N2Cc3ccccc3CC2C(=O)Nc2cc(C)on2)cc1 (stereo not given),82.8*,84.6*,0.2,0.2
O=c1oc2ccccc2cc1-c1csc(NN=C2CCCCC2)n1,86.2*,77.6*,0.1,0.2
CC(=O)c1nn(-c2cccc(Cl)c2)cc1C(=O)c1ccco1,5.5,-21.0,0.9,1.2
C=CCc1cccc2cc(NC(C)=O)c(=O)oc12,36.6,-181.1,0.6,2.8*
COC(=O)c1ccc(C(=S)N2CCOCC2)cc1,13.4,7.8,0.9,0.9
CCCCOCCCNC(=O)c1ccc(OC)cc1,57.7*,13.9,0.4,0.9
COCCn1c(COc2cccc(OC)c2)nnc1SCC(=O)N1CCOCC1,-1.6,3.0,1,1
CC(=O)OCc1c(C(F)(F)F)nn(C)c1Sc1ccccc1,89.7*,15.8,0.1,0.8
OC(COc1ccc2c(c1)OCO2)CN1CCc2ccccc2C1 (stereo not given),42.6,8.0,0.6,0.9
N=C1C(c2nc3ccccc3c(=O)[nH]2)=C(O)CN1CCc1ccccc1,63.4*,60.4*,0.4,0.4
NC(=O)C[C@@H]1N[C@]2(C(=O)Nc3ccccc32)[C@@H]2C(=O)N(c3cc(C(F)(F)F)ccc3Cl)C(=O)[C@H]12,24.1,25.3,0.8,0.7
O=C(Nc1ccc(F)cc1)c1ccccc1CC[N+](=O)[O-],30.0,1.4,0.7,1
COC1=Cc2c(ccc3ccc(=O)oc23)OC1(C)C,0.8,23.3,1,0.8
CCCc1cc(-c2n[nH]c(C)c2-c2ccc(C(=O)OCC)o2)c(O)cc1O,97.3*,98.9*,0,0
O=C(c1ccc2c(=O)n(Cc3ccco3)c(=S)[nH]c2c1)N1CCN(Cc2ccccc2)CC1,57.1*,70.1*,0.4,0.3
O=C(Cc1c[nH]c2ccccc12)NCc1ccc2c(c1)OCO2,94.3*,53.0*,0.1,0.5
C=CCn1c(SCc2ccc(C#N)cc2)nnc1-c1cccc(Cl)c1,97.2*,63.5*,0,0.4
COc1cccc(-c2cc(C(=O)N3CCN(c4ncccn4)CC3)c3ccccc3n2)c1,73.0*,96.3*,0.3,0
Cc1sc2ncnc(N3CCOCC3)c2c1C,23.7,-3.7,0.8,1
Cc1ccccc1OCC(=O)N(Cc1nc(-c2ccccc2)no1)C(C)C,57.3*,39.8,0.4,0.6
CCC(C)(C)n1nnnc1CN1CCC(c2nc3ccc(C)cc3[nH]2)CC1,46.9,66.4*,0.5,0.3
CCN1CCN(c2cc(C)c3cc(NC(=O)c4ccccc4F)ccc3n2)CC1,18.1,9.6,0.8,0.9
CCOC(=O)c1c(-c2ccccc2)csc1NC(=O)C1CCCO1 (stereo not given),-3.7,15.6,1,0.8
SMILES,CYP2C19 inhib,CYP2C9 inh,CYP2C19 activ,CYP2C9 activ
Cc1cc(S(=O)(=O)N2CCN(Cc3ccccc3)CC2)c(C)s1,98.6*,61.9*,0,0.4
CC1CCN(c2cc(=O)n(C3CCCCC3)c(=O)[nH]2)CC1,-4.0,-2.7,1,1
Cc1nnc(C)n1/N=C/C=C/c1ccccc1,6.6,2.8,0.9,1
O=C(NCCSc1c[nH]c2ccccc12)C1CC1,16.3,25.3,0.8,0.7
CC(=NCCN1CCN(C(=S)Nc2ccccc2)CC1)C1=C(O)CC(C)(C)CC1=O,40.1,14.1,0.6,0.9
Cc1cc(N2CCOCC2)nc(SCc2ccc(Cl)cc2Cl)n1,48.3,64.0*,0.5,0.4
Cc1nn(-c2ccc(F)cc2)c(C)c1NS(=O)(=O)c1ccc(Cl)cc1,100.0*,90.7*,0,0.1
O=S(=O)(Nc1nnc(-c2ccccc2)s1)c1ccc(Cl)cc1,82.7*,98.7*,0.2,0
O=C(OCCN(C1=NS(=O)(=O)c2ccccc21)c1ccc(Cl)cc1)c1ccco1,86.4*,85.0*,0.1,0.2
Nc1c(-c2ccc(Cl)cc2)cnn1C1CCS(=O)(=O)C1 (stereo not given),-1.1,-6.5,1,1.1
Cc1ccc(Sc2nnc(-c3ccccc3)cc2C#N)cc1,11.0,29.6,0.9,0.7
Cn1c(Cn2c(=O)sc3ccccc32)nnc1SCc1ccccc1F,52.3*,35.6,0.5,0.6
COc1cccc(NC(=O)Cn2c(=O)n(CC3CCCO3)c(=O)c3ccccc32)c1 (stereo not given),62.6*,41.4,0.4,0.6
Cc1ccc(S(=O)(=O)N2CCN(C3CCN(Cc4ccccc4)CC3)CC2)cc1,3.0,11.3,1,0.9
COc1ccc(/C=C2/SC(=S)N(CCC(=O)O)C2=O)cc1,25.2,8.9,0.7,0.9
COc1cccc(CN2C(=O)CCC2(C)C(=O)NC2CCCC2)c1 (stereo not given),20.3,-78.9,0.8,1.8
CCCCOn1c(C)c(C(=O)OCC)c2c3no[n+]([O-])c3ccc21,45.0,62.5*,0.6,0.4
O=C(Nc1ccc2c(c1)oc1ccccc12)c1ccncc1,81.6*,97.2*,0.2,0
Cc1cc(C)n2nc(SCc3cc(=O)oc4cc(O)ccc34)nc2n1,-14.5,19.6,1.1,0.8
O=C(O)COc1ccc(-c2nnn(CC(=O)O)n2)cc1,-8.0,-0.2,1.1,1
CCCn1c(SCC(=O)NC2CCCC(C)C2C)n[nH]c1=O (stereo not given),-6.1,-0.5,1.1,1
CCOC(=O)c1c(C)sc2c1N(C(C)=O)c1cc(Cl)ccc1S2,60.2*,22.9,0.4,0.8
CC(=O)N1CCc2cc(S(=O)(=O)CCC(=O)NCc3cccs3)ccc21,10.6,-13.1,0.9,1.1
O=C1c2ccsc2SCCN1Cc1ccc(Cl)cc1,57.7*,30.0,0.4,0.7
C=CCNC(=S)N/N=C(\C)c1ccccn1,34.1,26.7,0.7,0.7
CN(CC(=O)N1CCCC1)S(=O)(=O)c1ccc(Cl)cc1,30.4,-8.8,0.7,1.1
Cc1cccc(C(=O)Oc2ccccc2C2C[C@]3(C)CC(=O)NC3N2C(=O)c2cccc(C)c2)c1 (stereo not given in full),40.7,57.4*,0.6,0.4
CN1CCN(Cc2c(O)ccc3occ(C(=O)c4ccccc4)c23)CC1,98.9*,8.4,0,0.9
O=C(NCC1CC1)c1ccc(Nc2nc3ccc(Br)cc3[nH]2)cc1,31.9,69.2*,0.7,0.3
